# Hits are enriched below; roughly 7.6% of the tested compounds scored in any of these assays.
# hERG WT inh: blocks the wildtype human KCNH2 potassium channel; Q12809; U2OS, BacMam KCNH2, thallium flux FluxOr; hits give low values; activity change, % at 1.84 µM; hit rate 0.37% among 340,000;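 active = maximum activity change below -70%; inconclusive = maximum activity change between -70% and -50%; inactive = maximum activity change above -50%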
#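 U2OS cells were transduced with wild-type KCNH2 virus (2.03 x 10^8 / mL) for 4 h at room temperature, then cultured overnight at 37 C. Thallium flux was read with FluxOr dye. Rate constants were normalized to DMSO controls.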
# MCF10A rereplic: induces DNA re-replication in MCF 10a normal breast cells; AID 624296; hit rate 2.9% among 350,000; MCF 10A DNA re-replication, Hoechst nuclear intensity, 48 h; Potency, µM (titrated, usually from 46.1 µM), usual class: activators; note: nearly all actives have a fitted effect of over 50% in size
# KB-3-1 tox: kills parental KB-3-1 adenocarcinoma cells; KB-3-1 viability, CellTiter-Glo ATP luminescence, 72 h; Potency, µM (titrated, usually from 46.1 µM), actives largely listed as cytotoxic; hit rate 1.4% among 400,000; note: nearly all actives have a fitted effect of over 60% in size
#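 Parental KB-3-1 adenocarcinoma cells in phenol-red-free DMEM with 10% FBS were pin-treated with compounds at several concentrations, incubated 72 h at 37 °C, and viability read by CellTiter-Glo luminescence; concentration-effect curves were fitted after normalization.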
# KCNH2 3.1 block: KCNH2 3.1 (human) potassium channel inhibition; hit rate 0.95% among 340,000; U2OS KCNH2 3.1, thallium flux FluxOr; hits give low values; activity change, % (tested at about 1.8 µM); AID 720553;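 active = maximum activity change below -70%; inconclusive = maximum activity change from -70% to -50%; inactive = maximum activity change above -50%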;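 note: thallium influx rate constant from kinetic fluorescence after stimulation buffer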
#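 Steps: virus added to U2OS suspension (4 h, RT, dark); medium with 10% FBS added, cells plated, 37 C overnight; FluxOr/Red40 loading buffer 45 min RT; stimulation buffer, 2 min kinetic read; rate constant normalized.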
# KB-V1 MDR tox: KB-V1 MDR subline cytotoxicity. Potency, µM (highest dose often 46.1 µM), actives largely listed as cytotoxic. KB-V1 MDR cells viability, CellTiter-Glo, 72 h. hit rate 3.4% among 400,000; note: nearly all actives have a fitted effect of over 60% in size
#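 In this primary screen, KB-V1 cells overexpressing P-gp are incubated with library compounds (lowest to highest concentration) for 72 h at 37 degrees C before a luminescent ATP viability read.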
# SW480 rereplic: induces DNA re-replication in SW480 colon adenocarcinoma cells; SW480 DNA re-replication, Hoechst DNA content imaging, 48 h; Potency, µM (series often up to 46.1 µM), usual class: activators; hit rate 1.8% among 340,000; AID 624297; note: nearly all actives have a fitted effect of over 55% in size
#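 Treated cells incubate 48 hr (37 C, 5% CO2), are stained 40 min with Hoechst, and nuclear fluorescence is enumerated; a rise in nuclei with high DNA signal marks re-replication.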
# Hits are given with their value; – = inactive; ? = inconclusive; · = no result shown. Unless noted, calls come from the whole dose curve; as a rule, active = well fitted curve in the direction sought with a large enough effect; inconclusive = small, poorly fitted or top-dose-only effect, or another doubt; inactive = no such curve, though single readings can be large; an effect the other way counts as inactive or inconclusive.
SMILES,hERG WT inh,MCF10A rereplic,KB-3-1 tox,KCNH2 3.1 block,KB-V1 MDR tox,SW480 rereplic
CN1CCCC(CC2c3ccccc3Sc3ccccc32)C1 (configuration not stated),–,–,–,–,18µM,–
CC(=O)c1ccc(OCc2ccc(C(=O)c3ccccc3)cc2)cc1,–,–,15µM,–,16µM,–
CCN(CC)C(=O)CSc1nc2ccccc2c(=O)n1OC(C)C,–,–,–,–,2.59µM,–
COc1ccc(OC)c(NS(=O)(=O)c2ccc(NC(C)=O)cc2)c1,–,?,?,–,20.6µM,–
O=C(NNc1ccccn1)C(=O)NNS(=O)(=O)c1ccc(Cl)cc1,–,?,?,–,18.4µM,?
Cc1cccc(C)c1N1CCN(C(c2ccnc3ccccc23)c2nnnn2-c2ccc3c(c2)OCCO3)CC1 (configuration not stated),·,·,21µM,·,18µM,·
Cn1c(C(=O)Nc2ccc3c(c2)OCCO3)cc2sccc21,–,–,–,–,14.6µM,–
CN(C(=O)c1ccccc1)C(=O)c1ccccc1,–,·,–,–,–,·
CC1(c2ccccn2)Nc2ccccc2-c2nc3ccccc3n21 (configuration not stated),–,–,–,–,16µM,–
COc1ccc(C[C@H]2CN3C(=NC[C@H]3C)N2CCNC(=O)c2ccc(C)c(Br)c2)cc1,–,–,–,-76,–,–
CC12CCC(=O)N1C(C(=O)N1CCN(S(=O)(=O)c3cccc(C(F)(F)F)c3)CC1)CS2 (configuration not stated),–,–,–,–,?,–
CN(C)S(=O)(=O)N1CCC(n2nccc2NC(=O)CCCc2ccccc2)CC1,–,–,–,–,–,–
COc1cc2c3c(c1OC)-c1cc4c(cc1CC3(C#N)N(C(=O)c1ccccc1)CC2)OCO4 (configuration not stated),–,–,–,–,3.3µM,–
COc1ccc(OCCN2CCN(C(=O)c3ccc(OC(F)F)c(OC)c3)CC2)cc1,–,–,–,-75.9,?,–
CCN(CC)S(=O)(=O)c1ccc(N2CCN(c3cccc(OC)c3)CC2)c([N+](=O)[O-])c1,–,–,–,–,2.9µM,–
O=C(Cc1ccccc1)Nc1nccs1,–,–,–,–,–,–
COc1ccc(-c2c[n+]3c4n2CCCCC4=C(c2ccc(Br)cc2)C3)cc1,–,?,–,-169,–,–
Cc1ccc(NC(=O)CN2CCc3ccccc3C2)cc1S(=O)(=O)N1CCOCC1,–,–,–,–,8.2µM,–
COc1nc(-c2ccccc2)cc(-c2ccc(OC)c(OC)c2)n1,–,?,–,–,8.2µM,?
CCC(CO)Oc1cc(NC(=O)c2cccc(C)c2)c2ncn(C(C)C)c2c1 (configuration not stated),–,–,–,–,?,–
O=C(CC1N=C2c3ccccc3N=C(SCC(=O)Nc3ccccc3F)N2C1=O)NCc1cccs1 (configuration not stated),·,·,–,·,–,·
CC1(C)C2CCC1(C)C(SC(=N)N)C2 (configuration not stated),–,–,–,·,18µM,?
CC(CNC(=O)CCCn1ncn2c(cc3occc32)c1=O)c1ccccc1 (configuration not stated),–,–,–,–,–,–

# Source: PubChem
